± gives the standard deviation of the averaged measurements.

The test system of this experiment is RPE1. In words: nucleolar normality score relative to DMSO (fraction of DMSO control); RPE1 is a non-cancer human cell line; higher = more normal nucleoli (less nucleolar stress). As to the method:
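Selected screen hits were validated in hTERT lines (BJ5TA, CHON-002, RPE1) and cancer lines (DLD1, HCT116). Cells were immunostained for nucleolin and UBF and the nucleolar normality score was measured per field of view, with 4 fields per drug. Scores are normalized to each cell line's own DMSO control. Dose and time are not stated for this panel.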
Turning to `CC[C@@]1(O)C(=O)OCc2c1cc1n(c2=O)Cc2cc3ccccc3nc2-1` [Camptothecin], the nucleolar normality score was found to be 0.413 ± 0.024.

For the origin of these results see the supplement of paper PMC10723795.
